# According to the supplement of paper PMC12282887:
# ± gives the standard deviation of the averaged measurements.
# How the values were obtained:
# Assay in all cases: promoter activity interaction Z-score (Lux/OD deviation from empty-vector control); higher = stronger promoter induction by the compound
# [1] = system: E. coli BW25113 acrABp lux reporter
# Outline: (§1)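 Low-copy luxCDABE promoter reporters were carried by E. coli BW25113, either wild type or lacking one of three genes, grown in 40 µl LB Lennox in 384-well plates at 37°C. Each compound was run at four 1:2 dilutions in biological duplicates, with OD600 and luminescence read every 30 min for 12 h. Integration used 0–8 h for wild type and 1–9 h for deletion strains, and wells under 10% of the median growth value were removed. Luminescence normalised to growth was fitted against a control, and the Z-transformed residual is the score.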
# [2] = system: E. coli BW25113 marRABp lux reporter
# Outline: as §1
# [3] = system: E. coli BW25113 micFp lux reporter
# Outline: as §1
# [4] = system: E. coli BW25113 ompFp lux reporter
# Outline: as §1
# [5] = system: E. coli BW25113 robp lux reporter
# Outline: as §1
# [6] = system: E. coli BW25113 soxSp lux reporter
# Outline: as §1
# [7] = system: E. coli BW25113 tolCp lux reporter
# Outline: as §1
# [8] = 40.6 µg/ml, genetic background: wild type
# [9] = 40.6 µg/ml, genetic background: ΔmarA
# [10] = 40.6 µg/ml, genetic background: Δrob
# [11] = 40.6 µg/ml, genetic background: ΔsoxS
# [12] = 81.1 µg/ml, genetic background: wild type
# [13] = 81.1 µg/ml, genetic background: ΔmarA
# [14] = 81.1 µg/ml, genetic background: Δrob
# [15] = 81.1 µg/ml, genetic background: ΔsoxS
# [16] = 162.2 µg/ml, genetic background: wild type
# [17] = 162.2 µg/ml, genetic background: ΔmarA
# [18] = 162.2 µg/ml, genetic background: Δrob
# [19] = 162.2 µg/ml, genetic background: ΔsoxS
# [20] = 324.4 µg/ml, genetic background: wild type
# [21] = 324.4 µg/ml, genetic background: ΔmarA
# [22] = 324.4 µg/ml, genetic background: Δrob
# [23] = 324.4 µg/ml, genetic background: ΔsoxS
smiles,measurement,setting,value
C=C[C@H]1CN2CC[C@H]1C[C@H]2[C@H](O)c1ccnc2ccc(OC)cc12 [Quinine],promoter activity interaction Z-score,[1]; [8],-0.0276 ± 0.14
same,promoter activity interaction Z-score,[1]; [9],0.379 ± 1.7
same,promoter activity interaction Z-score,[1]; [10],-0.214 ± 0.025
same,promoter activity interaction Z-score,[1]; [11],-0.207 ± 0.36
same,promoter activity interaction Z-score,[1]; [12],-0.0617 ± 0.23
same,promoter activity interaction Z-score,[1]; [13],0.66 ± 0.57
same,promoter activity interaction Z-score,[1]; [14],-0.0693 ± 0.15
same,promoter activity interaction Z-score,[1]; [15],0.146 ± 0.074
same,promoter activity interaction Z-score,[1]; [16],-0.321 ± 0.19
same,promoter activity interaction Z-score,[1]; [17],-0.122 ± 1
same,promoter activity interaction Z-score,[1]; [18],0.00483 ± 0.12
same,promoter activity interaction Z-score,[1]; [19],-0.386 ± 0.088
same,promoter activity interaction Z-score,[1]; [20],-0.269 ± 0.44
same,promoter activity interaction Z-score,[1]; [21],-0.173 ± 0.094
same,promoter activity interaction Z-score,[1]; [22],0.046 ± 0.023
same,promoter activity interaction Z-score,[1]; [23],-0.181 ± 0.2
same,promoter activity interaction Z-score,[2]; [8],0.0904 ± 0.38
same,promoter activity interaction Z-score,[2]; [9],-0.307 ± 0.24
same,promoter activity interaction Z-score,[2]; [10],-0.00554 ± 0.082
same,promoter activity interaction Z-score,[2]; [11],-0.106 ± 0.073
same,promoter activity interaction Z-score,[2]; [12],-0.119 ± 0.029
same,promoter activity interaction Z-score,[2]; [13],0.197 ± 0.19
same,promoter activity interaction Z-score,[2]; [14],-0.0844 ± 0.1
same,promoter activity interaction Z-score,[2]; [15],0.0817 ± 0.18
same,promoter activity interaction Z-score,[2]; [16],-0.16 ± 0.05
same,promoter activity interaction Z-score,[2]; [17],0.254 ± 0.062
same,promoter activity interaction Z-score,[2]; [18],-0.151 ± 0.3
same,promoter activity interaction Z-score,[2]; [19],-0.0309 ± 0.098
same,promoter activity interaction Z-score,[2]; [20],1.1 ± 0.12
same,promoter activity interaction Z-score,[2]; [21],1.18 ± 0.12
same,promoter activity interaction Z-score,[2]; [22],-0.164 ± 0.17
same,promoter activity interaction Z-score,[2]; [23],0.579 ± 0.51
same,promoter activity interaction Z-score,[3]; [8],0.322 ± 0.35
same,promoter activity interaction Z-score,[3]; [9],0.0116 ± 0.1
same,promoter activity interaction Z-score,[3]; [10],-0.133 ± 0.038
same,promoter activity interaction Z-score,[3]; [11],-0.0747 ± 0.16
same,promoter activity interaction Z-score,[3]; [12],0.106 ± 0.04
same,promoter activity interaction Z-score,[3]; [13],0.118 ± 0.17
same,promoter activity interaction Z-score,[3]; [14],-0.0678 ± 0.18
same,promoter activity interaction Z-score,[3]; [15],0.253 ± 0.078
same,promoter activity interaction Z-score,[3]; [16],0.0719 ± 0.29
same,promoter activity interaction Z-score,[3]; [17],0.23 ± 0.0035
same,promoter activity interaction Z-score,[3]; [18],0.137 ± 0.068
same,promoter activity interaction Z-score,[3]; [19],0.356 ± 0.086
same,promoter activity interaction Z-score,[3]; [20],0.7474 ± 0.0019
same,promoter activity interaction Z-score,[3]; [21],0.582 ± 0.025
same,promoter activity interaction Z-score,[3]; [22],0.201 ± 0.17
same,promoter activity interaction Z-score,[3]; [23],1.13 ± 0.047
same,promoter activity interaction Z-score,[4]; [8],0.0547 ± 0.22
same,promoter activity interaction Z-score,[4]; [9],-0.33 ± 0.1
same,promoter activity interaction Z-score,[4]; [10],-0.566 ± 0.33
same,promoter activity interaction Z-score,[4]; [11],0.39 ± 0.047
same,promoter activity interaction Z-score,[4]; [12],-0.0322 ± 0.074
same,promoter activity interaction Z-score,[4]; [13],0.401 ± 0.48
same,promoter activity interaction Z-score,[4]; [14],0.0636 ± 0.022
same,promoter activity interaction Z-score,[4]; [15],0.369 ± 0.07
same,promoter activity interaction Z-score,[4]; [16],-0.435 ± 0.35
same,promoter activity interaction Z-score,[4]; [17],-0.0896 ± 0.32
same,promoter activity interaction Z-score,[4]; [18],0.318 ± 0.14
same,promoter activity interaction Z-score,[4]; [19],-0.194 ± 0.092
same,promoter activity interaction Z-score,[4]; [20],-0.15 ± 0.097
same,promoter activity interaction Z-score,[4]; [21],0.352 ± 0.51
same,promoter activity interaction Z-score,[4]; [22],-0.0516 ± 0.19
same,promoter activity interaction Z-score,[4]; [23],-0.0712 ± 0.12
same,promoter activity interaction Z-score,[5]; [8],0.233 ± 0.19
same,promoter activity interaction Z-score,[5]; [9],-0.32 ± 0.61
same,promoter activity interaction Z-score,[5]; [10],-0.0483 ± 0.15
same,promoter activity interaction Z-score,[5]; [11],0.121 ± 0.51
same,promoter activity interaction Z-score,[5]; [12],-0.103 ± 0.11
same,promoter activity interaction Z-score,[5]; [13],0.432 ± 0.065
same,promoter activity interaction Z-score,[5]; [14],0.674 ± 0.12
same,promoter activity interaction Z-score,[5]; [15],0.933 ± 0.31
same,promoter activity interaction Z-score,[5]; [16],-0.361 ± 0.36
same,promoter activity interaction Z-score,[5]; [17],0.246 ± 0.82
same,promoter activity interaction Z-score,[5]; [18],0.504 ± 0.18
same,promoter activity interaction Z-score,[5]; [19],0.352 ± 0.57
same,promoter activity interaction Z-score,[5]; [20],-0.236 ± 0.25
same,promoter activity interaction Z-score,[5]; [21],0.371 ± 0.84
same,promoter activity interaction Z-score,[5]; [22],0.206 ± 0.3
same,promoter activity interaction Z-score,[5]; [23],-0.277 ± 1.1
same,promoter activity interaction Z-score,[6]; [8],-0.2102 ± 0.00085
same,promoter activity interaction Z-score,[6]; [9],-0.278 ± 0.015
same,promoter activity interaction Z-score,[6]; [10],-0.273 ± 0.13
same,promoter activity interaction Z-score,[6]; [11],-0.121 ± 0.17
same,promoter activity interaction Z-score,[6]; [12],-0.286 ± 0.043
same,promoter activity interaction Z-score,[6]; [13],-0.134 ± 0.031
same,promoter activity interaction Z-score,[6]; [14],-0.188 ± 0.032
same,promoter activity interaction Z-score,[6]; [15],-0.041 ± 0.2
same,promoter activity interaction Z-score,[6]; [16],-0.297 ± 0.031
same,promoter activity interaction Z-score,[6]; [17],-0.177 ± 0.0058
same,promoter activity interaction Z-score,[6]; [18],0.0402 ± 0.16
same,promoter activity interaction Z-score,[6]; [19],-0.15 ± 0.37
same,promoter activity interaction Z-score,[6]; [20],-0.241 ± 0.021
same,promoter activity interaction Z-score,[6]; [21],-0.171 ± 0.066
same,promoter activity interaction Z-score,[6]; [22],-0.243 ± 0.11
same,promoter activity interaction Z-score,[6]; [23],-0.272 ± 0.35
same,promoter activity interaction Z-score,[7]; [8],-0.906 ± 1
same,promoter activity interaction Z-score,[7]; [9],-0.418 ± 0.34
same,promoter activity interaction Z-score,[7]; [10],0.214 ± 1.5
same,promoter activity interaction Z-score,[7]; [11],-0.701 ± 0.52
same,promoter activity interaction Z-score,[7]; [12],-0.18 ± 0.28
same,promoter activity interaction Z-score,[7]; [13],0.28 ± 0.4
same,promoter activity interaction Z-score,[7]; [14],-0.738 ± 0.76
same,promoter activity interaction Z-score,[7]; [15],-0.512 ± 0.23
same,promoter activity interaction Z-score,[7]; [16],-0.157 ± 0.39
same,promoter activity interaction Z-score,[7]; [17],0.0619 ± 0.15
same,promoter activity interaction Z-score,[7]; [18],-0.0757 ± 0.051
same,promoter activity interaction Z-score,[7]; [19],-0.611 ± 1.3
same,promoter activity interaction Z-score,[7]; [20],-0.913 ± 0.14
same,promoter activity interaction Z-score,[7]; [21],0.586 ± 1.1
same,promoter activity interaction Z-score,[7]; [22],-0.0963 ± 1.2
same,promoter activity interaction Z-score,[7]; [23],0.127 ± 0.016
